This is a sample that favours compounds with a hit; in the whole collection about 2.9% have one here.
ERb SRC1 inh: ER-beta (human) coactivator binding inhibition | TR-FRET ER-beta LBD / SRC1-Cy5 peptide binding; receptor agonist-loaded with 1 µM estradiol | inhibition, % at 25.6 µM | 86,000 compounds, 1.3% hits | AID 633;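 active means compounds whose percent inhibition of the receptor-coactivator binding signal exceeds about 50% in the single-dose screen, limit read from the data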;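 further: 0% = receptor plus peptide wells without compound and 100% = peptide-only wells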
Smad3 FoxH1 inh: blocks human Smad3 binding to FoxH1 peptide; AID 630; P84022; inhibition, % at 25 µM; 88,000 compounds, 0.29% hits; TR-FRET Smad3/Dy647-FoxH1 peptide binding, europium anti-His;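 active means compounds that reduce the energy-transfer binding signal between the protein and its labelled peptide by more than half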;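 further: 0% = Smad3 plus labelled peptide maximal FRET and 100% = peptide-only background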
ERa SRC1 pot: enhances coactivator binding to human estrogen receptor alpha. TR-FRET ERalpha-LBD/SRC-Cy5 coactivator binding, 2 h; 100 = basal binding, no effect. coactivator binding (% of control), % at 25.6 µM. P03372. 86,000 compounds, 1.3% hits; in the data active means activity above about 200%;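 further: binding measured in presence of low estradiol as agonist stimulus; 0% = peptide alone without receptor and 100% = receptor with peptide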
Target sequence (P03372 whole entry, looked up, the tested form may be a part): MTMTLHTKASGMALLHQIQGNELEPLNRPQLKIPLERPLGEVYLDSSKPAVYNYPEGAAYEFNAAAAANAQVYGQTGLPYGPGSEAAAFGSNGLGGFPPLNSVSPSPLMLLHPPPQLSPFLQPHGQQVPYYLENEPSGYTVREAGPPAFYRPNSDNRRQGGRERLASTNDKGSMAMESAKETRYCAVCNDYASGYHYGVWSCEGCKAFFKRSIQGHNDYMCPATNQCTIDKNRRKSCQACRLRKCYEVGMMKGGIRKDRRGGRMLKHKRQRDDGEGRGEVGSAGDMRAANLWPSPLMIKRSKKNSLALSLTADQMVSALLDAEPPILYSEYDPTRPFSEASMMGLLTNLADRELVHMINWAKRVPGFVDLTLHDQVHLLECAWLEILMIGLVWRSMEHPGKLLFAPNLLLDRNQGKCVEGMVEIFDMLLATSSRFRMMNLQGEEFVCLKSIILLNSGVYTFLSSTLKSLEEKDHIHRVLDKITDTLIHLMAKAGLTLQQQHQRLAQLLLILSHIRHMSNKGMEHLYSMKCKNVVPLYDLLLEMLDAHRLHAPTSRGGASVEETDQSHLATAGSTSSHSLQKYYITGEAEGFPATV
HePTP inhibitor: human HePTP phosphatase inhibition. P35236. recombinant HePTP phosphatase activity, OD absorbance. inhibition, % at 20 µM. 110,000 compounds, 0.64% hits; in the data active means inhibition above about 50%;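 further: plate controls were vehicle for no effect and reference inhibitor for full effect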
ERa coact inh: blocks coactivator binding to human estrogen receptor alpha; inhibition, % at 25.6 µM; AID 629; TR-FRET ER-alpha LBD / SRC-1 peptide, estradiol-bound; 86,000 compounds, 1.7% hits; P03372; in the data active means inhibition above about 50%;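 further: 0% = receptor plus peptide control and 100% = peptide only without receptor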
Candida biofilm: kills Candida albicans biofilms; C. albicans biofilm + clotrimazole, Alamar Blue; inhibition, % at 6 µM; 85,000 compounds, 0.14% hits; AID 834;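 active means inhibition above 20%; inactive means inhibition below 20%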;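 further: preformed 24 hr biofilms exposed to compound for 48 hr; 0% = biofilm without compound and 100% = blank killed by clotrimazole plus chlorhexidine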
Starred values were filed as active, the others as inactive; x = no result given; ! = not confirmed by another sample; [ ] = another dose, or the depositor's remark.

SMILES	ERb SRC1 inh	Smad3 FoxH1 inh	ERa SRC1 pot	HePTP inhibitor	ERa coact inh	Candida biofilm
CC(C)c1ccc(N(CC(=O)NC(C)c2ccccc2)S(=O)(=O)c2ccccc2)cc1 (stereo not drawn)	x	x	x	11	x	x
CC(C)(C)c1ccc(C(=O)Nc2cccc(Br)c2)cc1	x	x	x	-6	x	x
O=C(Nc1nc(-c2cccs2)cs1)c1cccc(S(=O)(=O)N2CCCCCC2)c1	-1	4	189	-6	-11	5
CC1CCCC(C)N1C(=O)Nc1cccc(Cl)c1 (stereo not drawn)	53*	3	84	3	22	3
C/C(=C\C(=O)c1ccccc1)Nc1ccccc1O	x	x	x	0	x	x
C=CCNC(=O)Nc1ccc2oc(C)nc2c1	86*[fluorescence artefact?]	8	110	8	15	6
O=c1oc(-c2ccco2)cc(-c2ccccc2)c1-c1ccccc1	x	x	x	-8	x	x
CCC(=O)N1CCN(c2cc(C)c(C(C)=O)cc2F)CC1	x	x	x	1	x	x
COc1ccc(C2Nc3ccccc3-c3nnc(SC)nc3O2)c(OC)c1 (stereo not drawn)	x	x	x	9	x	x
COc1ccc(NC(=O)c2ccc3c(=O)n(Cc4ccco4)c(=S)[nH]c3c2)c(OC)c1	13	0	110	-5	73*[fluorescence artefact?]	8
CC(C)(C)c1cc(N2C(=O)C(=O)/C(=C(/O)c3ccc(Cl)cc3)C2c2cccc(F)c2)no1 (stereo not drawn)	x	x	x	-4	x	x
COc1cc(-c2nc(-c3ccc(Br)o3)no2)cc(OC)c1OC	22	2	114	-13	44	4
CN1CCN(C(c2cccnc2)c2ccc3cccnc3c2O)CC1 (stereo not drawn)	60*[fluorescence artefact?]	8	83	-4	78*[fluorescence artefact?]	12
COC(=O)c1cc2occc2n1CC(=O)Nc1ccc(OC)c(OC)c1OC	x	x	x	7	x	x
COc1ccccc1NCC(=O)N/N=C/c1ccccc1OCc1ccc(Br)cc1	x	x	x	-20	x	x
COc1ccc(C2=C/C(=C\c3ccc(OC(C)=O)cc3OC(C)=O)C(=O)O2)cc1	x	x	x	7	x	x
CC1CCc2c(sc(NC(=O)c3cccc(Br)c3)c2C(N)=O)C1 (stereo not drawn)	x	x	x	-14	x	x
CCOC(=O)c1ccc(CSc2ncn[nH]2)o1	8	-13	95	1	-5	-5
CC(C)c1[nH]nc2c1C(c1cccc(OC(=O)N3CCOCC3)c1)C(C#N)=C(N)O2 (stereo not drawn)	x	x	x	0	x	x
Cc1ccccc1NC(=O)/C(=C/c1ccco1)c1ccccc1	-12	1	80	x	6	3
O=C(CSc1nc(-c2ccc(F)cc2)cs1)NC(=O)NCc1ccco1	42	2	73	10	53*	5
CCOC(=O)CSc1nc(N)c(C#N)c(-c2ccc(O)cc2)c1C#N	x	x	x	-10	x	x
O=C(O)c1ccccc1C(=O)c1ccc(Cl)c(N2C(=O)C=CC2=O)c1	x	x	x	11	x	x
COc1ccc(Cn2c(C)c(C)c(C#N)c2NC(=O)Nc2cccc(C)c2)cc1	50*	4	76	x	70*[fluorescence artefact?]	7
Cc1cc(C(=O)O)c2ccccc2n1	0	7	107	x	1	1
SMILES	ERb SRC1 inh	Smad3 FoxH1 inh	ERa SRC1 pot	HePTP inhibitor	ERa coact inh	Candida biofilm
COc1ccc(-c2nsc(SCC(=O)Nc3cc(C)on3)n2)cc1	11	6	241*[fluorescence artefact?]	13	3	7
COc1cccc(Nc2nc(-c3ccc(S(=O)(=O)N4CCOCC4)cc3)cs2)c1	x	x	x	11	x	x
CC(=O)Nc1ccc(NS(=O)(=O)c2ccc(C(C)(C)C)cc2)cc1	x	x	x	96*	x	x
O=C(CSc1nc2c(c(C(F)(F)F)n1)CCc1ccccc1-2)NCc1ccc(F)cc1	17	-77	229*	x	4	6
Cn1c(=O)oc2cc(S(=O)(=O)N3CCCC(C(=O)NC4CCCc5ccccc54)C3)ccc21 (stereo not drawn)	51*[fluorescence artefact?]	-1	80	x	16	9
Cc1cc(Cl)ccc1OCC(=O)Nc1nc2ccc(Cl)cc2s1	x	x	x	-2	x	x
Cn1c(Cc2ccccc2)nnc1SCC(=O)c1cccs1	-7	-24	91	x	57*	4
Cc1cc(C(=O)CSc2nc3ccccc3n2CCC#N)c(C)n1Cc1cccs1	20	0	273*	4	7	9
N#Cc1ccc(-c2cccnc2)nc1SCC(=O)Nc1sc2c(c1C#N)CCC2	66*	4	53	9	85*	6
O=C(O)c1[nH]c2ccccc2c1-c1ccccc1	3	80*[fluorescence artefact?]	80	x	20	3
COC(=O)c1[nH]c2cccc(OC)c2c1NC(=O)CN1CC2(C)CC1CC(C)(C)C2 (stereo not drawn)	5	67*[fluorescence artefact?]	109	1	-2	0
COC1=CC(CC(=O)c2ccc(OC)cc2)C(C(=O)c2ccccc2Cl)C=C1OC (stereo not drawn)	x	x	x	95*	x	x
O=C(O)Cc1ccc(-c2ccccc2-c2ccccc2)cc1	10	0	113	x	23	1
O=c1c(-c2ccc(Cl)cc2)coc2c(CN3CCCCC3)c(O)ccc12	x	x	x	-6	x	x
C/C(N)=C(/C#N)C(=O)CSc1nnnn1-c1ccccc1	90*[fluorescence artefact?]	-4	7	x	85*[fluorescence artefact?]	5
COC(=O)C1=C(C)N(C)C(C)=C(C(=O)OC)C1c1ccsc1	-6	3	86	105*!	0	4
CC(C)NC(=O)CN1C(=O)NC(CCc2ccccc2)C1=O (stereo not drawn)	-4	-1	107	x	61*[fluorescence artefact?]	-2
CS(=O)(=O)Nc1ccc(Nc2c3ccccc3nc3ccccc23)cc1	x	58*	x	x	x	x
COc1ccc(C2=CC(c3cccs3)C=C(c3ccc(OC)cc3)O2)cc1	x	x	x	-8	x	x
C1=CC2c3ccccc3NC(c3ccncc3)C2C1 (stereo not drawn)	40	13	39	2	40	5
C=CCOC(=O)C(CC=C)(C(F)(F)F)C(F)(F)F	x	x	x	13	x	x
CCOC(=O)c1c(NC(=O)CN2CCOCC2)sc2c1CCC/C2=N\O	x	x	x	-2	x	x
CC(=O)N1CCN(c2ccc(Nc3ncnc4c3oc3ccccc34)cc2)CC1	61*[fluorescence artefact?]	9	34	5	56*[fluorescence artefact?]	12
Cn1c(C(=O)NCc2cccs2)cc2c(=O)n(C)c3ccccc3c21	7	30	513*[fluorescence artefact?]	-7	-1	1
COc1cccc(C(=O)NCC(c2cccnc2)N2CCN(c3ccccc3OC)CC2)c1 (stereo not drawn)	x	x	x	5	x	x
CCOC(=O)C1=C(c2ccccc2)N2CCN=C2S1	-10	1	424*[fluorescence artefact?]	-3	-10	2
CC1Cc2ccccc2N1C(=O)CSc1nc2cc3c(cc2cc1C#N)OCO3 (stereo not drawn)	23	5	298*[fluorescence artefact?]	0	24	x
CCCCSc1nnc2c(n1)[nH]c1ccccc12	44	23	157	x	56*	-3
CCCNS(=O)(=O)c1ccc(NC(=O)Cc2cccs2)cc1	-1	7	111	x	-6	10
CC(=O)Nc1ccc(OC(=O)c2c(F)cccc2F)cc1	x	x	x	90*	x	x

Screening data as filed in PubChem BioAssay.
